# Data taken from PubChem BioAssay (NCI).
# This is part of a sample that, as a whole, favours compounds with a hit. Of some 83,000 tested, about 20% had one in any assay.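 Single-dose data. Exposure time 48 hours. Values below 10 considered active.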 Unmarked numbers belong to inactive results. Active and inactive are the calls of the source.
# Tests used:
# Assay in all cases: NCI-60 one-dose screen, 48 h (100 = growth as untreated, 0 = no growth, -100 = all killed)
# Details in all cases: 10 µM unless noted
# DU-145 prostate = test system: DU-145 prostate
# K-562 leukemia = test system: K-562 leukemia
# MALME-3M melanoma = test system: MALME-3M melanoma
# MDA-MB-231 breast = test system: MDA-MB-231 breast
# RXF 393 renal = test system: RXF 393 renal
# SF-268 CNS = test system: SF-268 CNS
# SF-295 CNS = test system: SF-295 CNS
# SF-539 CNS = test system: SF-539 CNS
# UACC-257 melanoma = test system: UACC-257 melanoma
# M14 melanoma = test system: M14 melanoma
Structure (SMILES),growth (DU-145 prostate),growth (K-562 leukemia),growth (MALME-3M melanoma),growth (MDA-MB-231 breast),growth (RXF 393 renal),growth (SF-268 CNS),growth (SF-295 CNS),growth (SF-539 CNS),growth (UACC-257 melanoma),growth (M14 melanoma)
Cc1ccc(C(=O)C2=Cc3cc4ccccc4n3Cc3cnnn32)cc1,113%,75.1%,116%,95.5%,95.3%,101%,114%,111%,98.8%,115%
CCOC(=O)c1cn2c3c(cccc3c1=O)C(=O)/C(=C/c1cccc(Cl)c1Cl)C2,106%,91%,116%,89.5%,87%,87.9%,95.8%,101%,87.5%,98.7%
C=C1CCC2C(C)(CO)C(O)CCC2(C)C1C/C=C1/C(=O)OCC1O/C=C/c1ccccc1 (stereo not given),82.8%,22.9%,105%,95.6%,81.2%,96.7%,92.7%,96.9%,83.6%,86.1%
Cc1csc(NC(c2ccccc2)c2c(C)nc3ccccn23)n1 (stereo not given),110%,88.1%,97.2%,96.8%,122%,103%,87.1%,101%,94.8%,95.3%
C=C[C@@H]1C[C@@H]2Cc3ccccc3N1O2,120%,54.3%,125%,106%,119%,116%,99.8%,103%,97.7%,102%
Cc1cc(C2=NNC(=O)Cc3cc4c(cc32)OCCO4)cc(C)c1N,19.3%,25.5%,32.3%,67.5%,37.7%,44.6%,17.1%,19.4%,60.1%,13.4%
C=C[C@@H]1C[C@@H]2Cc3cc(F)ccc3N1O2,112%,95.7%,170%,112%,115%,106%,112%,107%,93.8%,120%
N/C(=N\C(N)=N\c1nc2ccccc2s1)c1cccc(Br)c1,99.1%,73.6%,101%,73.4%,95.5%,101%,76%,98.6%,103%,82%
CCOC(=O)c1ccc(NC(=O)N2CC(C)OC(C)C2)cc1 (stereo not given),111%,89.9%,101%,96.5%,98.6%,106%,98.5%,95.8%,106%,107%
C=C1CCC2C3(C)COC(c4ccc(N(C)C)cc4)OC3CCC2(C)C1C/C=C1/C(=O)OCC1O (stereo not given),7.35% (active),44%,105%,85.4%,1.3% (active),74.9%,95.6%,99.2%,49.5%,71.7%
O=Nc1c(-c2cccc([N+](=O)[O-])c2)nc2ncccn12,73.5%,10.5%,85.2%,111%,-3.85% (active),92.2%,107%,91%,79.3%,76.9%
FC(F)(F)c1ccccc1-c1cn2c(ccc3ccccc32)n1,104%,29.8%,65.1%,69.5%,84.4%,90.3%,62.1%,78.6%,70.3%,60.3%
C=C1CCC2C3(C)COC(C)(C)OC3CCC2(C)C1C/C=C1/C(=O)OCC1Oc1ccccc1OC (stereo not given),78.9%,21.7%,112%,103%,93.3%,99.7%,101%,83%,85.3%,72.3%
COc1ccc(/C=C2/C(=O)NC(SCC(=O)N3CCN(c4cc5c(cc4F)c(=O)c(C(=O)O)cn5C4CC4)CC3)=NC2N)cc1OC (stereo not given),104%,107%,108%,106%,109%,96.8%,93.9%,101%,108%,106%
Fc1ccc(-c2nc(-c3nc4ncccc4[nH]3)cc3c2[nH]c2ccccc23)cc1F,49%,78.5%,78.5%,53.9%,73.1%,71.1%,86.9%,79.6%,92.2%,78.8%
CC(C)(C)c1[nH]nc2c1C(c1cc3ccccc3[nH]c1=O)Nc1cc(C(=O)Nc3ccc(Cl)cc3)ccc1N2 (stereo not given),83.8%,39.2%,80.6%,85.6%,43.9%,62.2%,38.5%,85.8%,83.9%,53.5%
CCCCN(CCCC)C(=N)c1ccnc2ccccc12,117%,110%,98.8%,119%,127%,103%,93.8%,113%,66.2%,110%
Cn1ncc2c(Sc3ccc(Cl)cc3)ncnc21,83%,78.1%,69.9%,98.6%,117%,57.8%,96.8%,92.2%,103%,103%
CC(C)(C)n1cc(-c2ccnc(NCCCNS(=O)(=O)c3cccc(F)c3)c2)c(-c2cccc(O)c2)n1,66%,2.9% (active),50.3%,37.3%,46.5%,54%,31.6%,39.3%,52.9%,34.9%
CC(=O)Nc1ccc(/C=C/C(=O)c2ccccc2)cc1,86.6%,36.7%,120%,104%,68.2%,89.1%,106%,96.6%,89.3%,97.7%
O=C1c2ccccc2-c2ccccc2C1(Cl)Cl,-90.6% (active),-15.4% (active),-99.4% (active),-27.5% (active),-95.6% (active),-83.8% (active),-91% (active),-94.8% (active),-93% (active),-69.6% (active)
CC(C)(C)N1CCC1C(N)=O (stereo not given),108%,97.7%,90.3%,112%,103%,102%,106%,97.7%,96%,78.6%
COc1ccc(S(=O)(=O)Nc2cc(/C=C\c3cc(OC)c(OC)c(OC)c3)cc(OC)c2OC)cc1,-0.291% (active),7.33% (active),81.5%,21%,40.9%,14%,19.4%,0.203% (active),51.3%,15.9%
O=C1C2(c3ccccc3)C(c3ccccc3)=C(c3ccccc3)C1(c1ccccc1)C1CC=CC12 (stereo not given),101%,69.3%,82.9%,70.7%,84.6%,91.1%,68.1%,89.3%,78.4%,95.4%
CC(C)CC1NC(C)(C)CO1 (stereo not given),117%,125%,124%,106%,109%,102%,131%,126%,112%,110%
COc1ccc(Nc2ncccc2C(=O)NCc2cn(Cc3cccc(Oc4ccccc4)c3)nn2)c(OC)c1,4.02% (active),21.3%,46.4%,23.9%,6.03% (active),36.6%,7.69% (active),5.94% (active),85.5%,14.2%
COc1ccc2[nH]c(=O)c3c4ccccc4cn3c2c1,11.3%,4.25% (active),12.6%,28.5%,-25.2% (active),1.5% (active),-2.6% (active),9.14% (active),51.3%,23.9%
ClC(Cl)c1nc(-c2cccnc2)n2nc(-c3ccccc3)cc2n1,-21.7% (active),6.07% (active),-4.43% (active),17.3%,-51% (active),23%,0.57% (active),60.8%,96.4%,71%
